The values that follow come from ChEMBL document CHEMBL1201862, “PubChem BioAssay data set” (2004).

Measured potencies and affinities stand elsewhere.

The nature of the experiment: M. tuberculosis growth inhibition, dose response, 7H9 media, purified and synthesized compounds, set 4 (AID 504857). The format is functional.

As for `Nc1c(C(=O)NC2CCCCC2)nsc1C(=O)OCC(=O)NC1CCCCC1`, the IC90 (usually the concentration needed for an effect of 90%) is > 71.1 µM (active).
